Measurements: PubChem BioAssay (NCATS)
Inconclusive results are not listed. The source made the active and inactive calls. The call rests on the fitted dose curve; in most records, active means well fitted cell-killing curve with a large enough effect; inconclusive means small, poorly fitted or top-dose-only effect, or effect the other way; inactive means no such curve, though single readings can be large or run the other way.

Experiment: Viability qHTS for spleen associated tyrosine kinase inhibitor (SYKi) drug resistant MV4-11 cells (AID 1963824); further: nearly all actives have a fitted effect of over 35% in size
Conditions: SYKi-resistant MV4-11 viability, CellTiter-Glo, 72 h; series mostly up to 45 µM; viability, % of control: at the top concentration
Method in brief: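 SYK-inhibitor-resistant MV4-11 AML cells were seeded at 500 per well onto compound and cultured 72 hours (37 °C, 5% CO2). CellTiter-Glo was then added, and after 10 min at room temperature, luminescence gave viability.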
Potency means the concentration at half of the fitted maximal effect.

Row | Compound | Potency | viability, % of control
1 | O=C(Nc1ccc(S(=O)(=O)Nc2nccs2)cc1)c1cc(-c2ccccc2)nc2ccccc12 | 16.4 µM (active) | –
2 | COc1ccc(-c2ccc3c(N4CCOCC4C)nc(N4CCOCC4C)nc3n2)cc1CO (stereo unspecified) | 0.103 µM (active) | –
3 | CNc1cc(OC)c(C(=O)N[C@@H]2CCN(Cc3ccccc3)[C@@H]2C)cc1Cl | 14.6 µM (active) | –
4 | Cc1noc2c1-c1ccccc1C(c1ccc(Cl)cc1)=N[C@H]2CC(N)=O | 0.332 µM (active) | –
5 | COC(=O)c1sccc1S(=O)(=O)Nc1ccc(Nc2ccccc2)cc1OC | 3.26 µM (active) | –
6 | O=C(NO)c1cnc(N2CCN(S(=O)(=O)c3ccc4ccccc4c3)CC2)nc1 | – | 6.92% [at 17.3 µM] (inactive)
7 | CC1(C)C2CC[C@@]34CC(CC[C@H]3[C@]2(C)CC[C@@H]1O[C@@H]1O[C@H](CO)[C@@H](O)[C@H](O)[C@H]1O)[C@](C)(O)C4 (stereo partly specified) | – | 67.6% [at 17.3 µM] (inactive)
8 | O=C1CC2(CCCC2)[C@H](O)C(=O)N1CCCCN1CCN(c2ncccn2)CC1 | – | 75.7% (inactive)
9 | CC1=CC(=O)OC(C)(CC(C)(O)C(=O)O)C1 (stereo unspecified) | – | 86.5% (inactive)
10 | CC1CCC2(C(=O)OC3OC(CO)C(O)C(O)C3O)CCC3(C)C(=CCC4C5(C)CCC(O)C(C)(CO)C5CCC43C)C2C1(C)O (stereo unspecified) | – | 93.4% [at 17.3 µM] (inactive)
11 | O=C1OC(c2ccc(O)cc2)(c2ccc(O)cc2)c2ccccc21 | 18.8 µM (active) | –
12 | Nc1ncnc2n[nH]c(Nc3ccc(F)cc3)c12 | 6.51 µM (active) | –
13 | C=C(C=O)[C@]1(O)C[C@@]2(C)C(=CC1=O)C=C[C@H](OC(=O)/C=C/C=C/[C@H](C)CC)[C@@H]2C | 0.796 µM (active) | –
14 | CC(Oc1ccc2[nH]nc(/C=C/c3cnn(CCO)c3)c2c1)c1c(Cl)cncc1Cl (stereo unspecified) | 0.0116 µM (active) | –
15 | Clc1ccc(Cn2c(Cc3ccccc3)nc3ccccc32)cc1 | 16.4 µM (active) | –
16 | COc1ccc2c(c1O)OC(C)(C)c1c-2ccc2c1C(=O)N(c1ccc(C(=O)c3ccccc3)cc1)C2=O | – | 76.1% (inactive)

Row | Compound | Potency | viability, % of control
17 | COc1ccc(F)cc1-c1cc(NC(=O)[C@@H]2CCCNC2)ncc1Cl | 0.103 µM (active) | –
18 | COC(=O)CC(O)C1OC(c2ccccc2)C(O)C1O (stereo unspecified) | – | 55.5% (inactive)
19 | COC1CC/C=C(\C)C(=O)Nc2cc(O)cc(c2)CC(C)CC(OC)C(O)C(C)/C=C(\C)C1OC(N)=O (stereo unspecified) | 0.632 µM (active) | –
20 | C[C@@H]1O[C@@H](O[C@H]2[C@H](O[C@H]3[C@H](O[C@H]4CC[C@@]5(C)C(CC[C@]6(C)C5CC=C5[C@@H]7CC(C)(C)CC(=O)[C@]7(C)CC[C@]56C)[C@@]4(C)CO)O[C@H](C(=O)O)[C@@H](O)[C@@H]3O)O[C@H](CO)[C@H](O)[C@@H]2O)[C@H](O)[C@H](O)[C@H]1O (stereo partly specified) | – | 68.7% [at 9.25 µM] (inactive)
21 | CC(C)c1c(O)ccc2c1CC[C@H]1C(C)(C)CCC[C@]21C | 16.4 µM (active) | –
22 | O=C(/C=C/n1cnc(-c2cc(C(F)(F)F)cc(C(F)(F)F)c2)n1)NNc1cnccn1 | 1.46 µM (active) | –
23 | CNc1cc2[nH]c(=O)n(-c3ccc(NC(=O)NS(=O)(=O)c4ccc(Cl)s4)cc3)c(=O)c2cc1F | – | 83.1% (inactive)
24 | CNc1nc(Nc2ccc(C(=O)N3CCOCC3)cc2OC)nc2[nH]cc(Cl)c12 | 6.51 µM (active) | –
25 | CC(C)C1=CC2=CCC3[C@](C)(CCC[C@@]3(C)C(=O)O)C2CC1O (stereo partly specified) | – | 89.1% (inactive)
26 | CO[C@H]1C[C@@H]2CC[C@@H](C)[C@@](O)(O2)C(=O)C(=O)N2CCCC[C@H]2C(=O)O[C@H]([C@H](C)C[C@@H]2CC[C@@H](OC(=O)C(C)(CO)CO)[C@H](OC)C2)CC(=O)[C@H](C)/C=C(\C)[C@@H](O)[C@@H](OC)C(=O)[C@H](C)C[C@H](C)/C=C/C=C/C=C/1C | 10.2 µM (active) | –
27 | O=C(NO)c1ccc(CC(=O)N(CCO)c2ccccc2)cc1 | 16.4 µM (active) | –
28 | COC(=O)/C=C/C=C/C(=O)OC1C=C2COC(=O)C2(O)C2(C)CCCC(C)(C)C12 (stereo unspecified) | 8.93 µM (active) | –
29 | CC#C[C@@H](CC(=O)O)c1ccc(OCc2ccc(CN3CCC4(C=Cc5ccccc54)CC3)s2)cc1 | 11.6 µM (active) | –
30 | Cc1ccc(-n2nc(C(C)(C)C)cc2NC(=O)Nc2cc(COc3cccnc3)[nH]n2)cc1 | 0.146 µM (active) | –
31 | CC(=O)OC[C@]12[C@H](OC(C)=O)C(=O)[C@@H]3[C@@H](OC(C)=O)[C@@]14O[C@@]3(C)COC(=O)c1cccnc1[C@@H](C)[C@H](C)C(=O)O[C@@H]([C@H](OC(C)=O)[C@@H]2OC(C)=O)[C@]4(C)O | – | 93.7% [at 17.3 µM] (inactive)
